# PubChem BioAssay (EPA / NIEHS)
# Values joined by “and” are separate entries in the source; they are usually repeats but may differ in a detail not shown here. Equal entries are not always repeated. Some structures have more than one record in an assay (separate samples or runs), and their calls can disagree. Active and inactive are the calls of the source. How the source made its calls: active means hit-call score of the fitted dose curve at least 0.9, where 1 is the maximum; inactive means score below 0.9.
# Assay: CCTE_Mundy_HCI_Cortical_Synap_Neur_Matur_BPCount: CCTE's Synaptogenesis and Neurite Maturation Assay in rat cortical cells for Branch Point Count, Mundy Lab (AID 2284211)
# Experimental: CCTE_Mundy_HCI_Cortical_Synap&Neurite_Matur is a multiplexed, cell-based-readout assay that uses rat primary cortical cells with measurements taken at 288.33 hours after chemical dosing in a microplate: 96-well plate.CCTE_Mundy_HCI_Cortical_Synap_Neur_Matur_BPCount is one of eight components of the CCTE_Mundy_HCI_Cortical_Synap&Neurite_Matur assay. It measures synaptogenesis and neurite maturation related to number of branch points using High Content Imaging of fluorescently labelled markers.[…] Using a type of morphology reporter, loss -of-signal activity can be used to understand developmental effects.
# Cells are plated onto 96 well plates and allowed 2 hr for attachment to the substrate. At days in vitro (DIV) 5, Cytosine Arabinoside (AraC) is added to arrest glial cell growth. Chemicals are dosed and a media change is performed at DIV 7 of differentiation and is continued through DIV 12 when the experiment is terminated. Cells are fixed with […] and Hoechst Dye. Cells are stained using Millipore Mouse anti-MAP2MAB3418 (1:800) and Millipore Rabbit anti-Synaptophysinsc-1750 (1:250) primary antibodies and Alexa Fluor-488 goat anti-mouse and AlexaFluor-546 goat anti-rabbit secondary antibodies to label neuronal cell nuclei, synapses and neurites. A Cellomics ArrayScan VTi HCS Reader is used for automated image acquisition and analysis of neurite outgrowth.
SMILES,AC50,outcome
CC[C@H](C)[C@H]1O[C@]2(C=C[C@@H]1C)C[C@@H]1C[C@@H](C/C=C(\C)[C@@H](O[C@H]3C[C@H](OC)[C@@H](O[C@H]4C[C@H](OC)[C@@H](O)[C@H](C)O4)[C@H](C)O3)[C@@H](C)/C=C/C=C3\CO[C@@H]4[C@H](O)C(C)=C[C@@H](C(=O)O1)[C@]34O)O2 (tested in a mixture with another compound),0.896 µM (active),
O=C(O)C(F)(F)C(F)(F)C(F)(F)C(F)(F)C(F)(F)C(F)(F)C(F)(F)F,,inactive
CCC(C)(C)C(=O)OC1=C(c2ccc(Cl)cc2Cl)C(=O)OC12CCCCC2,,inactive
CC(C)N(C(=O)COc1nnc(C(F)(F)F)s1)c1ccc(F)cc1,,inactive
COP(=O)(OC)OC=C(Cl)Cl,49 µM (active),inactive
CC1(c2ccc(Oc3ccccc3)cc2)OC(=O)N(Nc2ccccc2)C1=O (centres undefined),20.2 µM (active),
CNC(=O)CSP(=S)(OC)OC,50 µM (active),inactive
O=[N+]([O-])/N=C1\NCCN1Cc1ccc(Cl)nc1,,inactive
COP(=S)(OC)Oc1ccc([N+](=O)[O-])cc1,,inactive
O=S1OCC2C(CO1)C1(Cl)C(Cl)=C(Cl)C2(Cl)C1(Cl)Cl (centres undefined),15 µM (active),
CC1(C)C(C=C(Cl)Cl)C1C(=O)OC(C#N)c1ccc(F)c(Oc2ccccc2)c1 (centres undefined),49.9 µM (active) and 15 µM (active),
O=S(=O)(O)C(F)(F)C(F)(F)C(F)(F)C(F)(F)C(F)(F)C(F)(F)C(F)(F)C(F)(F)F,,inactive
